VP16 counter: inhibits Gal4-VP16 luciferase reporter, ROR gamma counter-screen; Potency, µM (series often up to 53.6 µM), without a hit: top-dose activity, negative = inhibition, actives largely listed as inhibitors; Drosophila S2 Gal4-VP16 UAS-luciferase, luminescence, 20 h; AID 2546; 310,000 compounds, 3.5% hits;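 note: Gal4-VP16 expression switched on by copper sulfate through the metallothionein promoter; nearly all actives have a fitted effect of over 50% in size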
Sfp PPTase inh: blocks B. subtilis Sfp PPTase activity; Q9F4F7; Biochemical Sfp PPTase activity, qHTS; Potency, µM, for inactives: largest response in the series, negative = inhibition, most hits filed as inhibitors; 310,000 compounds, 3.5% hits; AID 1490;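 note: the enzyme is Sfp with the accession as filed and its product quenches rhodamine fluorescence; 0% = enzyme reaction without inhibitor and -100% = no enzyme wells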
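Compounds were incubated with enzyme (final 15 nM) for 15 min at room temperature before substrate addition started the reaction. Fluorescence at 525 nm excitation, 598 nm emission was recorded immediately and after 30 minutes.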
RORg inh: ROR gamma (mouse) transcription inhibition; Drosophila S2 Gal4-RORgamma UAS-luciferase reporter, 20 h; AID 2551; P51450; Potency, µM (doses to about 53.6 µM), inactives show at the top dose activity change, negative = inhibition, hits mostly inhibitors; 310,000 compounds, 5.4% hits; note: nearly all actives have a fitted effect of over 60% in size
Target sequence (P51450 whole entry, looked up, the tested form may be a part): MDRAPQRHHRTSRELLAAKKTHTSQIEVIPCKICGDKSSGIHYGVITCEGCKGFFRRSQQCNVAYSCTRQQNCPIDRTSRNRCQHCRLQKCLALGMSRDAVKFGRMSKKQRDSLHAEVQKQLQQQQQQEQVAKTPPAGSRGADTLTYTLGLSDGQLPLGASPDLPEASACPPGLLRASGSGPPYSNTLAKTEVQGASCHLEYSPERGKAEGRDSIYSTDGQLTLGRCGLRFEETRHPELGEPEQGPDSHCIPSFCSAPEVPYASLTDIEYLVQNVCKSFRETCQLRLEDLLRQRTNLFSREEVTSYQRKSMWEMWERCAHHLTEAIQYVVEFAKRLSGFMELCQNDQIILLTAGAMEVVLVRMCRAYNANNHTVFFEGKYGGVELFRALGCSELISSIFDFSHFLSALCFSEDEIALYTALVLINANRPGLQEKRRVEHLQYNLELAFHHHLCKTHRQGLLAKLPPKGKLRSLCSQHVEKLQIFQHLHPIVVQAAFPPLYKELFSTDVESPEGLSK
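Read-out: Photinus luciferase luminescence; inhibitors lower reporter signal. Insect Schneider cells with Gal4-ROR gamma fusion under metallothionein promoter, UAS reporter; 700 uM final copper sulfate induction, 20 hr, ambient temperature.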
PLK1 PBD block: PLK1 (human) polo-box domain binding inhibition. P53350. Plk1 PBD binding of FITC phosphopeptide, fluorescence polarization. Potency, µM, for inactives: max response, negative = inhibition, actives largely listed as inhibitors. 360,000 compounds, 2.8% hits. AID 720504; note: series mostly up to about 57 µM; nearly all actives have a fitted effect of over 65% in size
ALDH1A1 block: blocks purified human ALDH1A1 activity. AID 1030. 220,000 compounds, 7.3% hits. Potency, µM (highest dose often 75.3 µM), inactives show top-dose activity, negative = inhibition, hits mostly inhibitors. P00352. Purified ALDH1A1, NADH fluorescence, propionaldehyde substrate; active = well fitted inhibition curve with a large enough effect, not every such curve was filed as active; inconclusive = small, poorly fitted or top-dose-only effect, or another doubt; inactive = no such curve, though single readings can be large or run the other way;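 note: plate controls were no enzyme wells and a reference inhibitor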
* hit, by the source's call; ? = inconclusive; . = no result shown; [ ] = dose if it differs, or a comment. Most compounds without a hit are left out; they make up all but 12% or so of the library. Unless noted, calls come from the whole dose curve; as a rule, active = well fitted curve in the direction sought with a large enough effect; inconclusive = small, poorly fitted or top-dose-only effect, or another doubt; inactive = no such curve, though single readings can be large; an effect the other way counts as inactive or inconclusive. Unless noted, % is set by controls: 0 for no effect and ±100 for the full control effect; potency is the fitted concentration of half-maximal effect.

SMILES	VP16 counter	Sfp PPTase inh	RORg inh	PLK1 PBD block	ALDH1A1 block
C[C@@H](C[C@@H](O)[C@H](O)C(C)(C)O)[C@@H]1CC[C@]2(C)C3=CC[C@H]4C(C)(C)C(=O)CC[C@]4(C)[C@H]3CC[C@@]12C	?	-6.9%	4.47µM*	4.2%	-10.1%
CCCCCCN1C[C@H](n2cc(-c3ccc(F)cc3)nn2)[C@@H](O)C[C@@H]1c1ccc(Cl)cc1	.	.	.	-6.1%	.
Cc1ccc(NC(=O)C2CCN(S(=O)(=O)c3ccc4c(c3)NC(=O)C(C)S4)CC2)cc1Cl (stereo unspecified)	7.08µM*	28.6%	?	0.1%	.
CN1CCN(c2ccc3sc(-n4ccc5ccccc54)nc3c2)CC1	.	.	.	-12.9%	.
O=C(O)c1ccc(CNC(=S)Nc2ccccc2)cc1	-3.9%	8.0%	-5.7%	-5.2%	0.8%
O=C(NNC(=O)c1cccs1)c1cccnc1	-10.7%	28.3%	-23.3%	-2.1%	.
CCOc1ccc2nc(NC(=O)Nc3ccccc3)sc2c1	?	6.4%	-44.7%	-4.2%	1.2%
COc1ccc(C(=O)N/C(=C\c2ccc(SC)cc2)C(=O)NCCCn2ccnc2)cc1OC	.	.	.	-1.0%	.
CCCn1c(C(O)c2cccc(OC)c2)nc2ccccc21 (stereo unspecified)	4.0%	7.0%	-25.0%	-3.2%	.
CCOC(=O)c1ccc(N=CC2=C(O)CC(C)(C)CC2=O)cc1	0.7%	11.7%	19.3%	3.6%	?
COc1cc(/C=C/C(=O)O)cc(S(=O)(=O)Nc2ccc3nc(C)sc3c2)c1OC	-3.8%	39.8µM*	-3.4%	-17.9%	.
Cc1cc2c(cc(C(=O)OCC(=O)NCc3cccs3)n2C(C)C)o1	.	-24.4%	24.4%[0.365 µM]	-8.6%	18.9µM*
O=C(NCc1cccnc1)/C(=C\c1ccc(-c2ccc(Br)cc2)o1)S(=O)(=O)c1ccccc1	?	2.0%	?	?	3.55µM*
S=C(Nc1cccc2ccccc12)NC1CCCCC1	10µM*	5.6%	2µM*	-15.2%	?
COc1ccc(C(=O)N2CCC3(CCCN(C(=O)NC(C)C)C3)CC2)cc1	-5.2%	13.4%	13.2%	.	13.2%
O=C(Nc1nc2c(F)cc(F)cc2s1)c1ccccn1	2µM*	-7.2%	0.224µM*	-17.2%	10µM*
CC1(C(=O)NCc2ccccc2)CCC(=O)N1CCCn1ccnc1 (stereo unspecified)	.	.	.	-5.3%	.
NC(=S)N=Nc1c(O)cc(O)c2[nH]c(=O)ccc12	.	.	.	7.52µM*	.
CS(=O)(=O)N1CCC[C@@]2(CCN(c3ccccc3)C2)C1	24.6%	-4.3%	-2.3%	.	?
O=S1(=O)CCC(NC(=S)NC2CCS(=O)(=O)C2)C1 (stereo unspecified)	?	4.9%	22.2%[10 µM]	-3.8%	3.5%
CCCOc1nc(N)c(C#N)c(-c2ccccc2F)c1C#N	.	10.7%	-21.2%[0.365 µM]	3.5%	1µM*
COC(=O)CCSc1nc(N2CCOCC2)c2c(c1C#N)CC(C)(C)OC2	22.5%	79.4µM*	-1.0%	-25.2%	.
Cc1ccc([C@@]2(OC(=O)c3ccccc3)C(=O)N(C(=O)OC(C)(C)C)c3ccccc32)cc1	.	.	.	-2.2%	.
CCn1c(CSCc2ccc(Cl)cc2)n[nH]c1=S	7.08µM*	-11.1%	2.24µM*	-15.4%	?
COC(=O)C1=C(O)/C(=C\c2ccc(CNS(=O)(=O)c3ccccc3)o2)N=C1C	2.9%	50.1µM*	3.7%	-15.8%	31.6µM*
SMILES	VP16 counter	Sfp PPTase inh	RORg inh	PLK1 PBD block	ALDH1A1 block
CC1CCc2c(sc3ncnc(SCC(=O)c4ccccc4)c23)C1 (stereo unspecified)	-4.0%	-1.3%	28.0%	13.4µM*	-11.9%
Cc1ccc(-n2c(N)c(C(=O)Nc3ccccc3F)sc2=S)cc1C	3.9%	-27.3%	28.1%	?	10µM*
CCn1c(SCC(=O)Nc2ccccc2Br)nnc1-c1cnccn1	-17.6%	9.7%	-12.9%	21.2µM*	.
CCCCCCCCCCCCCC[C@@H](O)[C@@H](O)[C@@H](N)CO	-13.8%	?	-1.3%	.	.
CC(C)OC(=O)c1ccc(NC(=O)Cn2c(-c3nonc3N)nc3ccccc32)cc1	-5.7%	17.2%	-39.9%	-30.0%	22.4µM*
CCOC(=O)c1c(NC(=S)Nc2cccc(C)c2)sc2c1CC(C)(C)SC2	2µM*	?	2µM*	?	3.98µM*
O=C(Nc1cccc(F)c1)N1CC[C@@]2(CCCNC2)C1	13.6%	?	-12.2%	.	25.1µM*
C=C(C)COc1ccc(-c2nc(N)ncc2-c2ccc(OC)c(OC)c2)c(O)c1	-10.5%	-10.1%	-21.8%	3.3%	.
O=C(c1ccco1)N(CCC(c1ccccc1)c1ccco1)Cc1ccccc1 (stereo unspecified)	3.0%	50.1µM*	?	?	8.91µM*
CCOC(=O)C(=CNc1ccc(N2CCCCC2)c(S(=O)(=O)Nc2ccccc2OC)c1)C(=O)OCC	.	.	.	10.6µM*	.
CCC1CC=CC2C1C(=O)N(Cc1ccccc1)C2c1ccoc1 (stereo unspecified)	?	-14.5%	?	.	.
Cc1cc(NC(=O)CS(=O)c2cn(Cc3cccc(Cl)c3)c3ccccc23)no1 (stereo unspecified)	.	.	.	-3.9%	.
CCCn1c(COc2ccccc2OC)nc2ccccc21	?	14.0%	10µM*	4.7%	.
COc1cccc(N=Nc2ccc3ccccc3c2O)c1	?	-0.1%	8.91µM*	-2.7%	.
CC(=O)NC1[C@H]([C@H](O)[C@H](O)CO)OC(C(=O)O)=C[C@H]1N=C(N)N (stereo partly specified)	-9.3%	7.2%	-4.1%[10 µM]	.	.
CN(C)S(=O)(=O)c1cccc(NC(=S)NC23CC4CC(CC(C4)C2)C3)c1	?	16.4%	4.47µM*	-0.9%	.
